# Screening results deposited in PubChem BioAssay by National Center for Advancing Translational Sciences (NCATS).
# HT1080 IDH1KD tx: HT-1080 IDH1 knockdown cell toxicity (counter line). HT-1080 IDH1 knockdown viability, ATP luminescence, 48 h. Potency, µM (top dose mostly 46.1 µM), without a hit: top-dose activity, negative = toxicity, usual class: cytotoxic. hit rate 2% among 360,000;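 note: potency is the fitted concentration of half-maximal effect; 0% = DMSO wells and -100% = cell-free medium wells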
#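 In this qHTS, HT-1080 cells depleted of IDH1 are exposed for 48 h at 37 °C to compound titrations. Toxicity is scored from CellTiter-Glo luminescence, with DMSO as full viability and medium alone as none.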
# DT40 TDP1 CPT: growth inhibition of DT40 Tdp1-/-;hTDP1 cells with camptothecin (screen for TDP1 inhibitors); hit rate 12% among 420,000; AID 686979; chicken DT40 Tdp1-/-;hTDP1 cells + 20 nM CPT, ATP luminescence, 48 h; Potency, µM (highest dose often 46.2 µM), without a hit: at the top dose activity change, negative = growth inhibition, usual class: inhibitors; note: potency is the fitted concentration of half-maximal effect; nearly all actives have a fitted effect of over 55% in size
#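 Cell growth measured by CellTiter-Glo luminescence after a minimum 48 h, 37 C compound exposure with 20 nM CPT in Tdp1-knockout DT40 cells stably expressing hTDP1, seeded 400/well; qHTS titration format.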
# HT1080-NT tox: kills 2HG-producing HT-1080-NT fibrosarcoma cells; HT-1080-NT fibrosarcoma viability, CellTiter-Glo ATP luminescence, 48 h; Potency, µM (highest dose often 46.1 µM), for inactives: top-dose activity, negative = less viability, actives largely listed as cytotoxic; hit rate 1.6% among 360,000;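 note: NT is the 2HG producing partner of a matched IDH1 knockdown line; potency is the fitted concentration of half-maximal effect; 0% = DMSO-treated cells and -100% = media-only wells without cells; nearly all actives have a fitted effect of over 55% in size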
#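 Read-out is CellTiter-Glo luminescence after 10 minutes at room temperature, following 48 hours' compound treatment of HT-1080-NT cells (750 cells/well, RPMI, 5% FBS, 37 degrees C).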
# ELG1 repair inh: ELG1-dependent DNA repair inhibition; HEK293T ELG1-luciferase reporter, luminescence, 16 h; DNA damage induced by 5-fluorouridine; Potency, µM (series often up to 46.1 µM), without a hit: at the top dose activity change, negative = inhibition, most hits filed as inhibitors; hit rate 2.3% among 330,000; AID 504467; note: potency is the fitted concentration of half-maximal effect; nearly all actives have a fitted effect of over 55% in size
#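 Luminescence from the luciferase reporter, measured 30 min after ONE-Glo reagent at room temperature, was the read-out. Beforehand, 2,000 cells per well were exposed for 16 hr at 37 °C to 5-fluorouridine together with compound or vehicle.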
# IL1B secr inh: blocks inflammasome-driven IL-1 beta release | THP-1 LPS/ATP IL-1B secretion, AlphaLISA, 16 h; active compounds read low | activity change, % at 57.5 µM | hit rate 4.7% among 360,000; in the data active = activity change below about -50%; inconclusive = mostly about -30% to -49%
#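 Secreted IL-1B measured by AlphaLISA bead assay after 16 h compound exposure of THP-1 cells; compounds (final up to 57.5 uM) added 1 h before LPS (250 ng/mL) and ATP (1.25 mM) stimulation; lower signal means less secretion.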
# DT40 TDP1 no CPT: qHTS for Inhibitors of human tyrosyl-DNA phosphodiesterase 1 (TDP1): qHTS in cells in absence of CPT; AID 686978, 2013; Potency, µM (doses to about 46.2 µM), for the others: top-dose activity change, negative = growth inhibition, actives largely listed as inhibitors; DT40 Tdp1-/- hTDP1 cells, no CPT, ATP luminescence, 48 h; hit rate 15% among 420,000; note: potency is the fitted concentration of half-maximal effect; nearly all actives have a fitted effect of over 55% in size
#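 Chicken DT40 Tdp1-/- cells complemented with human TDP1, screened without camptothecin (DMSO vehicle only), 400 cells/well. Compounds pin-transferred, cells incubated at 37 °C for at least 48 hr. Growth read as ATP-dependent luminescence (CellTiter-Glo, 30 min at RT).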
# Active calls of the source: *; i = inactive; ? = inconclusive; . = not tested or not shown; ! = repeats disagree; [ ] = remark or other dose. Only some compounds are listed: those with a hit (about 19% of all), similar ones and a draw of the others. Unless noted, calls come from the whole dose curve; as a rule, active = well fitted curve in the direction sought with a large enough effect; inconclusive = small, poorly fitted or top-dose-only effect, or another doubt; inactive = no such curve, though single readings can be large; an effect the other way counts as inactive or inconclusive. Unless noted, % is set by controls: 0 for no effect and ±100 for the full control effect.
SMILES,HT1080 IDH1KD tx,DT40 TDP1 CPT,HT1080-NT tox,ELG1 repair inh,IL1B secr inh,DT40 TDP1 no CPT
COc1ccc(OC)c(/C=N/NC(=O)c2[nH]ncc2Br)c1,9%,2%,21%,25%,13,-1%
CC(C)C(=O)Nc1c(-c2cccs2)c(=O)c2ccccc2n1C,7%,0%,3%[9.24 µM],2%,4,-7%
CC(C)(C)c1ccc(C(=O)N2CCC3(CC2)CC3C(=O)NCCc2ccccn2)cc1 (centres undefined),.,-8%[9.04 µM],.,.,.,-29%
Cc1nc2cc(NC(=O)c3ccc(Cl)cc3)ccc2n1C,0%,-17%,-8%,?,0,-14%
Cc1ccc(NC2=C/C(=N/S(=O)(=O)c3cccs3)c3ccccc3C2=O)cc1,4.1µM*,1.8µM*,2.9µM*,?,-89*,3.3µM*
N#CCCn1nc(-c2ccc([N+](=O)[O-])cc2)cc1Nc1ccccc1NC(=O)C(F)(F)F,-15%,?,-6%,18µM*,-25,?
CCCC1=[N+](CC(=O)c2ccc(C)cc2)CCn2cccc21,-16%,?,-5%,13%,-2,18µM*
CCOC(=O)C1CCN(C(=O)c2nn(-c3ccc(C)cc3)c(=O)c3c2c2ccccc2n3C)CC1,.,-10%,.,.,.,?
O=C(CN(C(=O)c1ccc(Cl)cc1)C1CCCCC1)Nc1ccc(Cl)c([N+](=O)[O-])c1,?,16µM*,?,?,?,15µM*
COc1ccc(-c2nc3c(c(=O)[nH]c(=O)n3Cc3ccccc3)n2Cc2ccccc2)cc1,?,23µM*,?,8.2µM*,?,21µM*
Cn1c(-c2cccc(OCc3ccccc3)c2)nc2c1c(=O)[nH]c(=O)n2Cc1ccccc1,11%,21µM*,11%,?,9,16µM*
CS(=O)(=O)N1CCC2(CC1)CN(c1ncccn1)C2,.,4%,.,.,.,-9%
O=C1C2C3C=CC(C4CC34)C2C(=O)N1/N=C/c1ccc(-c2ccc(Cl)cc2[N+](=O)[O-])o1 (centres undefined),-3%[9.24 µM],?,-21%,?,0,?
Cc1ccc2c(c1)C=CC(C)(C)S2=O (centres undefined),1%,-4%,-5%,-6%,10,-4%
Nc1ccn(CCCN2CCN(Cc3cccc4ccccc34)CC2)c(=O)n1,3%,-5%,3%,.,16,?
CCc1ccc(N2C(=O)CC(Cn3nc(C)cc3C)C2=O)cc1 (centres undefined),7%,2%,3%,2%,0,0%
Cc1c(C(=O)N(C)C2CCOC2)sc2ncnc(NCC3(c4ccccc4)CCOCC3)c12 (centres undefined),.,-20%,.,.,.,-23%
Cc1sc2nc(SCC(=O)C(C)(C)C)n(Cc3ccco3)c(=O)c2c1C,6.3µM*,13µM*,7.1µM*,?,20,13µM*
CCN1C(=O)C(O)(CC(=O)c2cccc(-n3cccc3)c2)c2ccccc21 (centres undefined),-5%,?,0%,7%,?,16µM*
CCOc1ccc(C(=O)Nc2cc(-c3nc4ccccc4[nH]3)ccc2Cl)cc1[N+](=O)[O-],18µM*,?,?,?,-20,23µM*
COC(=O)C1=CN(c2ccc(C(C)(C)C)cc2)C(N)=C(C#N)C1c1cccc2ccccc12 (centres undefined),?,15µM*,?,.,7,13µM*
C/C(Cn1nnc([N+](=O)[O-])n1)=N\NC(=O)c1ccc(Cl)c(Cl)c1,?,18µM*,?,-7%,1,16µM*
CCn1c(N2CCN(S(=O)(=O)c3ccc(OC)cc3)CC2)nc2ccccc21,?,?,-29%,?,-66*,?
CSc1ccc(/C=N\Nc2nncn2N)cc1,21µM*,?,?,?,-2,-25%
CN(C(=O)c1cccc(NC(=O)Cc2ccc(NC(=O)C3CCN(C(=O)CCc4ccccc4)CC3)cc2)c1)C1CCCCC1,-27%,21µM*,-10%,.,-9,15µM*
SMILES,HT1080 IDH1KD tx,DT40 TDP1 CPT,HT1080-NT tox,ELG1 repair inh,IL1B secr inh,DT40 TDP1 no CPT
CCOC(=O)c1ccccc1NC(=O)COC(=O)CCC(=O)c1ccc(C)cc1,7%,-9%,-1%,29%,0,?
N#Cc1cccc2c1-c1ccccc1/C2=N/NC(N)=O,?,?,?,-22%,?,?
Cc1ccc(OCCNc2cc(N3CCN(CCO)CC3)ccc2[N+](=O)[O-])cc1C,?,?,?,?,?,29µM*
CCSc1nc2sc3c(c2c(=O)[nH]1)CCCC3,-20%,16%,-15%,18%,38,5%
O=C(NCc1ccccc1F)c1cccc(S(=O)(=O)N2CCCCCC2)c1,3%,-22%,2%[9.24 µM],-16%,-2,-12%
C=C(C(=O)c1ccccc1)C(c1ccccc1)C(C)C(=O)c1ccccc1 (centres undefined),?,?,?,?,-97*,?
COc1cccc(NC(=O)Cn2c(=O)n(-c3ccc(C)cc3)c(=O)c3ccc(C(=O)NCc4ccco4)cc32)c1,.,16µM*,.,.,.,?
O=C(c1ccco1)N1CCC2(CCN(Cc3ccncc3)CC2)CC1,.,-4%,.,.,.,-11%
COc1ccc(NC(=O)N2CCC3(CC2)CCN(S(C)(=O)=O)CC3)cc1,.,14%,.,.,.,-7%
CCOc1ccc(S(=O)(=O)n2c(C)nc3ccccc32)cc1,-28%,?,?,-1%,42,21µM*
COc1ccc(C(=O)NN(c2ccccc2)c2ccccc2)cc1,0%,?,7%,-2%,-10,-5%
CC(=O)Nc1ccc(N=Cc2c(O)c3ccccc3oc2=O)cc1,-5%,21µM*,0%,0%,-5,-11%
COc1ccc(-n2c(=S)[nH]c3cc(C(=O)NCc4ccco4)ccc3c2=O)cc1OC,17%,-20%,14%,-13%,12,-25%
CCCCn1nnnc1C(c1cc2ccccc2o1)N(C)CCc1ccccc1 (centres undefined),-22%,?,-20%,.,25,21µM*
CCN(CC)CCNC(=O)c1ccc(NC(=O)c2cccc(S(=O)(=O)N3CCc4ccccc43)c2)cc1,?,?,?,-5%,-85*,?
CCOc1ccc(N(CC(=O)NCCSCc2ccccc2)S(C)(=O)=O)cc1,-3%,1.8µM*,-5%,9%,12,5.8µM*
COc1cccc(NC(=O)c2c(-c3ccc(C)cc3)nnc3ccccc23)c1,.,?,.,.,.,-17%
